# Data from PubChem BioAssay.
# A number with no mark means an inactive call. The rule behind the calls is not given here.
# Molecular target: Pantothenate synthetase (Mycobacterium tuberculosis (strain ATCC 25618 / H37Rv)) (UniProt P9WIL5)
# Experiment: Coupled enzyme confirmation of inhibitors against recombinant Mtb PanC (AID 375);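 note: 0% = full reaction with vehicle and 100% = no enzyme background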
# Settings: coupled enzyme assay; at 10 µM, hits give high values
# Sequence of Pantothenate synthetase (Mycobacterium tuberculosis (strain ATCC 25618 / H37Rv)) (P9WIL5 whole entry, looked up): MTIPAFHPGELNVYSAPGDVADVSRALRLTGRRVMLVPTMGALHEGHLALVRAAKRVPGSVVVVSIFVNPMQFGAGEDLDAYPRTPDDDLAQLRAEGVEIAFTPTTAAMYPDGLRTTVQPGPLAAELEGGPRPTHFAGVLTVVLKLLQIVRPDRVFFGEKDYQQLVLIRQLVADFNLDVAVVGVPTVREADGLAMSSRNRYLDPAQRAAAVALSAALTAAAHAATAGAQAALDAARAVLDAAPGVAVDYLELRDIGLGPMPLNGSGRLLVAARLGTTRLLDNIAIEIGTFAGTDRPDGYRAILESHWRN
row,SMILES,inhibition [%]
1,COC(=O)c1cnn2c(C(F)(F)F)cc(-c3ccco3)nc12,0
2,O=C(Nc1ccc2c(c1)OCO2)C(c1ccccc1)N1CCC2(CC1)OCCO2 (centres undefined),0
3,COc1ccccc1NC(=O)N1CCN(c2ccccc2F)CC1,0
4,CC1CCN(C(=O)CN2C(=O)C(C)(C)Oc3ccc(C(=O)NC4CCCC4)cc32)CC1,0
5,Cc1cccc(N2CCN(S(=O)(=O)c3ccc4c(c3)CCC(=O)N4)CC2C)c1 (centres undefined),6
6,Cc1nc(SCC(=O)c2c[nH]c3ccccc23)n[nH]1,4
7,O=C(Cn1ncc2c1-c1ccccc1OC2)N1CCc2ccccc21,0
8,COCCSc1ccccc1C(=O)Nc1cc(C)on1,5
9,C=CCNS(=O)(=O)c1ccc2nsnc2c1,0
10,CCOC(=O)Cc1nnc(NC(=O)c2ccccc2OCC)s1,0
11,COc1ccc(C(=O)COC(=O)CCn2nnc(-c3cccs3)n2)cc1,0
12,COc1ccc(-n2ncc3c(NCc4cccs4)ncnc32)cc1,0
13,CCC(C)NC(=O)C1(C)CCC(=O)N1CCc1ccc(OC)c(OC)c1 (centres undefined),0
14,CC(=O)N1c2c(cc(Br)cc2S(=O)(=O)N2CCN(c3ccccn3)CC2)CC1C (centres undefined),0
15,CCCCS(=O)(=O)NC1=NCN(C2CCN(Cc3ccccc3)CC2)CN1,5
16,Cc1nnc(SC(=O)N2c3ccccc3Sc3ccccc32)s1,6
17,CCCC1(C(=O)OCC)NC(c2ccc(N(C)C)cc2)C2C(=O)N(c3ccc(F)cc3)C(=O)C21 (centres undefined),3
18,COC(=O)COc1cccc(NC(=O)COc2ccccc2)c1,2
19,C/C=C(\C)c1nnc(NC(=O)C(C)C)s1,1
20,Fc1cccc(-c2cc3nc4c(c(N5CCN(c6cnccn6)CC5)n3n2)CCCC4)c1,0

row,SMILES,inhibition [%]
1,Cc1csc(NC(=O)c2cc3c(s2)-c2ccccc2OC3)n1,0
2,COCCCNC(=O)c1c(N)n(-c2cccc(S(N)(=O)=O)c2)c2nc3ccccc3nc12,2
3,Cc1cccc(NC(=O)CC2CCC2)c1,0
4,CCCCSc1cc(C)nc2ncnn12,0
5,Cc1cccc(N2CCN(C(=O)Cn3nc(Cc4ccncc4)c4ccccc4c3=O)CC2)c1C,4
6,Cc1ccccc1-c1nc(CN2CCC(C(=O)NCc3cccnc3)CC2)c(C)o1,0
7,C=CCc1cc(C(=O)N2CCCCC2)ccc1O,0
8,COc1cccc(NC(=O)N2CCN(C(=O)C(Cc3ccc(OC)c(OC)c3)NC(C)=O)CC2)c1 (centres undefined),0
9,CCOC(=O)c1sc2nc(C)cc(C)c2c1N,0
10,CN1CCN(C(=O)C2(NC(=O)Nc3cccc(F)c3)CCCCC2)CC1,0
11,CCOc1ccc(NC(=O)CC2NCCNC2=O)cc1 (centres undefined),9
12,Cc1cc(C(=O)Nc2nc3c(s2)CCCC3)cs1,0
13,CN(Cc1cccs1)c1ncnc2sccc12,0
14,COc1ccccc1-c1nc(C(F)(F)F)c(OC)o1,0
15,COc1ccc(-c2cc(C(=O)NCCc3ccccc3)no2)cc1OC,4
16,COC(=O)c1cccc(S(=O)(=O)N2CCN(c3nc4ccccc4s3)CC2)c1,2
17,Cc1nnc(NC(=O)C2CCCO2)s1 (centres undefined),3
18,Cn1c(=O)c2c(nc(Br)n2CCSc2ncccn2)n(C)c1=O,9
19,CNC(=O)CC(C(=O)O)c1ccc(OCC(C)C)cc1 (centres undefined),1
